Screening results deposited in PubChem BioAssay by several laboratories.
Only some compounds are listed: those with a hit (about 4.2% of all), similar ones and a draw of the others.
BJeLR lethal: MLPCN primary cell-based screen for lethality selective to Ras in HRASV12 cells. BJeLR (HRASV12) viability, CellTiter-Glo ATP luminescence, 48 h. inhibition, % (concentration not given with the values). 300,000 tested, 0.17% active; in the data active = inhibition above about 50%
GDH-TPI inh: GDH-TPI coupling enzyme inhibitors, primary screen, artefact control for M. tuberculosis FBA inhibitor project, biochemical, absorbance, full deck. GDH-TPI coupled enzyme counterscreen, NADH absorbance. inhibition, % at 4.8 µM. 360,000 tested, 1.2% active; in the data active = inhibition above about 30%;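 note: 0% = DMSO wells and 100% = wells lacking the enzyme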
RecA splice inh: Mtb RecA intein splicing inhibitors, primary screen, biochemical, fluorescence, HTS; Protein RecA (Mycobacterium tuberculosis (strain ATCC 25618 / H37Rv)), P9WHJ3; cell-free RecA intein splicing; inhibition, % (concentration not given with the values); 290,000 tested, 0.75% active; AID 2221, 2009; in the data active = inhibition above about 30%;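 note: 0% = vehicle wells and 100% = reference inhibitor control wells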
PrPC surface inh: inhibitors of human cell surface prion protein PrPC, primary screen, cell-based, TR-FRET; inhibition, % at 13.8 µM; Major prion protein (Homo sapiens), P04156; 370,000 tested, 0.43% active; TR-FRET read-out; AID 720596, 2013; in the data active = inhibition above about 24%; note: 0% = median of the test wells and 100% = reference compound wells
FBA Mtb inh: Mtb FBA enzyme inhibitors, primary screen, biochemical, fluorescence, strain H37Rv; inhibition, % at 1 µM; AID 588726, 2011; 360,000 tested, 2.3% active; Fructose-bisphosphate aldolase (Mycobacterium tuberculosis (strain ATCC 25618 / H37Rv)), …; purified M. tuberculosis FBA, fluorescence read-out; in the data active = inhibition above about 27%;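 note: 0% = vehicle and 100% = reference inhibitor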
Target sequence (P9WQA3 whole entry, looked up): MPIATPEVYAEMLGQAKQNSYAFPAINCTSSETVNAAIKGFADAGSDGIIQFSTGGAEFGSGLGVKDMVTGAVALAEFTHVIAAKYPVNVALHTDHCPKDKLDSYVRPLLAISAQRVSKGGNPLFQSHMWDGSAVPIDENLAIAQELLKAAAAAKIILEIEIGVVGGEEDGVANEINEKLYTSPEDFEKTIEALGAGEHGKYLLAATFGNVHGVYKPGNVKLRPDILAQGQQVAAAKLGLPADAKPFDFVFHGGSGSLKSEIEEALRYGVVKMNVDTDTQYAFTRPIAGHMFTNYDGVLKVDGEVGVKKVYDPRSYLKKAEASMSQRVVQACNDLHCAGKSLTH
* hit, by the source's call.

Results for CN1CCc2c(sc3nc(SCC(N)=O)n(-c4ccccc4)c(=O)c23)C1 ?
BJeLR lethal: 5; GDH-TPI inh: 16; RecA splice inh: 3; PrPC surface inh: 7; FBA Mtb inh: 4

Results for CN1CCCCC(NC(=O)c2ccc(C#N)cc2)C1=O (centres undefined) ?
PrPC surface inh: -2

What do the screens show for `Cc1c(C(=O)OCC(=O)N(C)C2CCS(=O)(=O)C2)oc2ccc(Br)cc12` (centres undefined)?
BJeLR lethal: -1; GDH-TPI inh: 8; RecA splice inh: -2; PrPC surface inh: -3; FBA Mtb inh: 1

Results for COc1cccc(NC(=S)/C(=C(\[O-])c2ccc(C)c([N+](=O)[O-])c2)[n+]2ccccc2)c1 ?
BJeLR lethal: 2; GDH-TPI inh: 10; RecA splice inh: 37*; PrPC surface inh: -2; FBA Mtb inh: -11

Results for COc1ccc(-c2ccnc3ncnn23)cc1 ?
BJeLR lethal: 1; GDH-TPI inh: 13; RecA splice inh: 1; PrPC surface inh: -2; FBA Mtb inh: active

What do the screens show for `COc1ccc(/C=N/NC(=O)c2cc3cc(OC)c(OC)cc3[nH]2)cc1`?
BJeLR lethal: -4; GDH-TPI inh: 42*; RecA splice inh: -10; PrPC surface inh: 1; FBA Mtb inh: 4

What do the screens show for `Cc1cc(C)c(C(=O)/C=C/c2ccc(C(C)C)cc2)c(=O)[nH]1`?
BJeLR lethal: 12; GDH-TPI inh: 42*; RecA splice inh: 7; PrPC surface inh: 6; FBA Mtb inh: -1

How did CSc1cc(-c2ccccc2)[nH]c(=O)c1C#N do in these assays?
BJeLR lethal: 4; GDH-TPI inh: 19; RecA splice inh: -3; PrPC surface inh: 2; FBA Mtb inh: 34*

What do the screens show for `COc1ccc(Nc2oc(-c3ccc(OC)cc3)nc2C#N)cc1`?
BJeLR lethal: -7; GDH-TPI inh: -2; RecA splice inh: -3; PrPC surface inh: -3; FBA Mtb inh: 0

How did O=C(c1c[nH]c(C(=O)C(Cl)(Cl)Cl)c1)c1ccc(F)cc1F do in these assays?
BJeLR lethal: 6; GDH-TPI inh: -4; RecA splice inh: 34*; PrPC surface inh: 2; FBA Mtb inh: -2

What do the screens show for `Cc1cc(OCC(=O)NC2CCN(Cc3ccccc3)CC2)c2c(C)c(C)c(=O)oc2c1`?
BJeLR lethal: -8; GDH-TPI inh: 19; RecA splice inh: 0; FBA Mtb inh: 8

What do the screens show for `O=C(N/N=C/c1ccc2c(c1)OCO2)c1ccc2c(c1)OCCO2`?
BJeLR lethal: -1; GDH-TPI inh: 42*; RecA splice inh: -3; PrPC surface inh: 21; FBA Mtb inh: 3

How did CN(c1cccnc1)c1ccc(NC(=O)Cc2c[nH]c3ccccc23)cc1Br do in these assays?
PrPC surface inh: -10

Results for C/C(=N\Nc1ncc(Cl)cc1Cl)c1ccccn1 ?
BJeLR lethal: 67*; GDH-TPI inh: 9; RecA splice inh: 0; FBA Mtb inh: 7

Results for COCCN1CCn2c(nc3cc(NC(=O)NC4CCCCC4)ccc32)C1 ?
GDH-TPI inh: 4; PrPC surface inh: -1; FBA Mtb inh: 94*

What do the screens show for `COCCCNC(=O)c1cn(CC(C)C)c(=O)c2c1c1ccccc1n2C`?
BJeLR lethal: 0; GDH-TPI inh: 18; RecA splice inh: -2; PrPC surface inh: 1; FBA Mtb inh: 19

What do the screens show for `COc1cc(F)cc(-c2ccc3c(c2)c(C#Cc2ccsc2)c(-c2cc(OC)cc(OC)c2)n3C)c1`?
GDH-TPI inh: 31*; PrPC surface inh: 3; FBA Mtb inh: 14

How did CCc1cc2c(=O)c(-c3nc4ccccc4n3C)c(C)oc2c(CN2CCN(CCO)CC2)c1O do in these assays?
BJeLR lethal: 0; GDH-TPI inh: 35*; RecA splice inh: -3; PrPC surface inh: -3; FBA Mtb inh: 12

How did CCCN1CCC2(CC1)C(C#N)=C(N)Oc1c2sc2nc(C)cc(C)c12 do in these assays?
BJeLR lethal: 4; GDH-TPI inh: 4; RecA splice inh: -3; PrPC surface inh: -14; FBA Mtb inh: -1

What do the screens show for `O=c1cc(-c2ccc(O)cc2)oc2c(-c3c(O)cc(O)c4c(=O)cc(-c5ccc(O)cc5)oc34)c(O)cc(O)c12`?
GDH-TPI inh: 35*; PrPC surface inh: -7; FBA Mtb inh: 1

How did Cc1ccc(S(=O)(=O)c2cc3c(=O)n4ccccc4nc3n(Cc3ccco3)c2=N)cc1C do in these assays?
BJeLR lethal: -3; RecA splice inh: -63; PrPC surface inh: -12

How did CCC(NC(=O)c1ccc2c(c1)c(C)c(C)n2Cc1ccc(Cl)cc1)c1ccccc1 (centres undefined) do in these assays?
PrPC surface inh: 1

What do the screens show for `C/C(=N\NC(=O)c1nc2ccccn2c1C)c1ccco1`?
BJeLR lethal: -10; GDH-TPI inh: 24; PrPC surface inh: -6; FBA Mtb inh: -3

What do the screens show for `CN(C)/N=C/c1ccc(P(c2ccc(/C=N/N(C)C)o2)c2ccc(/C=N/N(C)C)o2)o1`?
BJeLR lethal: 2; GDH-TPI inh: 65*; RecA splice inh: -4; PrPC surface inh: -9; FBA Mtb inh: -6

How did COc1cc(OC)cc(-c2c(C#Cc3ccsc3)c3cc(-c4cccc5[nH]cc(C=O)c45)ccc3n2C)c1 do in these assays?
GDH-TPI inh: 32*; PrPC surface inh: 0; FBA Mtb inh: 6

Results for Cc1ccc(C(=O)NCC(=O)OCc2nc3sc(C)c(C)c3c(=O)[nH]2)cc1 ?
PrPC surface inh: 1

Results for CCCC(C)C(=O)Nc1ccc(Cl)cn1 (centres undefined) ?
BJeLR lethal: -1; GDH-TPI inh: 31*; RecA splice inh: 0; PrPC surface inh: -7; FBA Mtb inh: -5

How did COc1ccc(-c2nc(C(N)=O)c3[nH]c(=O)n(-c4cccc(C)c4)c3n2)c(OC)c1 do in these assays?
BJeLR lethal: -4; GDH-TPI inh: 16; RecA splice inh: 0; PrPC surface inh: 2; FBA Mtb inh: 4

How did O=c1oc2ccccc2cc1-c1nc2ccccc2o1 do in these assays?
GDH-TPI inh: 60*; RecA splice inh: -73; PrPC surface inh: -6; FBA Mtb inh: active

How did Cc1ccc(-n2c(SCC(=O)Nc3ccccc3-c3ccccc3)nnc2-c2cnccn2)cc1 do in these assays?
PrPC surface inh: 0

How did CCCn1c(N/N=C\C=C\c2ccccc2)nc2c1c(=O)[nH]c(=O)n2C do in these assays?
BJeLR lethal: 12; GDH-TPI inh: 31*; RecA splice inh: -3; PrPC surface inh: -9; FBA Mtb inh: -4

Results for Nc1c(S(=O)(=O)c2ccccc2)c2nc3ccccc3nc2n1/N=C/c1ccco1 ?
BJeLR lethal: -10; GDH-TPI inh: 21; RecA splice inh: 9; PrPC surface inh: 7; FBA Mtb inh: 17

What do the screens show for `O=S1(=O)N[C@H](Cc2ccccc2)COc2cc(N3CCOCC3)ccc21`?
PrPC surface inh: -1

What do the screens show for `Cc1[nH]n(-c2ccccc2)c(=O)c1/C=N/NC(=O)COc1ccccc1[N+](=O)[O-]`?
BJeLR lethal: 10; GDH-TPI inh: 16; RecA splice inh: 8; PrPC surface inh: 4; FBA Mtb inh: -1
